# Pf growth 48h: inhibits P. falciparum growth in the first generation, 48 h. P. falciparum luciferase growth in erythrocytes, 48 h. Potency, µM (top dose mostly 28.7 µM), for inactives: at the highest dose activity change, negative = inhibition, hits mostly inhibitors. hit rate 5.9% among 310,000; also: potency is read from the fitted curve at half-maximal effect; % is scaled to controls: 0 for no effect and ±100 for the full control effect
#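 Luminescence readout; reporter = integrated firefly luciferase in P. falciparum. RBC culture at 2% hematocrit, 0.1% parasitemia final, 37 C/5% CO2; decreased signal taken as growth inhibition.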
# Shiga inhibitor: blocks Shiga toxin action in Vero cells; Vero cells, Shiga toxin protein synthesis inhibition reporter; inhibition, % at 38.7 µM; hit rate 9.2% among 290,000; in the data active = inhibition mostly above about 28%, no sharp cut-off; inactive = mostly below about 43%; also: 0% is about no effect
# Pf growth 96h: P. falciparum growth inhibition at 96 hours; P. falciparum luciferase reporter growth, 96 h; Potency, µM (top dose mostly 28.7 µM), for the others: at the highest dose activity change, negative = inhibition, hits mostly inhibitors; hit rate 6.9% among 320,000; AID 504834; also: potency is read from the fitted curve at half-maximal effect; % is scaled to controls: 0 for no effect and ±100 for the full control effect
#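 96 h incubation, 37 C, 5% CO2, of luciferase-reporter P. falciparum-infected RBCs (2% hematocrit, 0.05% parasitemia final) with test compounds; endpoint luminescence.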
# HCMV inh: blocks human cytomegalovirus replication; hit rate 4.5% among 410,000; HFF cells, HCMV-luciferase reporter, 72 h; hits give low values; AID 1259415; activity change, negative = inhibition, % at 57.5 µM; in the data active = activity change below about -60%; inconclusive = no clear call, values can overlap the other calls; inactive = above about -39%; also: % is scaled to controls: 0 for no effect and ±100 for the full control effect
#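 Compounds were evaluated in HFFs infected with an HCMV luciferase reporter virus (MOI 1 PFU/cell). Luciferase in lysates collected 72 h post infection served as the replication measure.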
# HCV inhibitor: blocks hepatitis C virus; Potency, µM (titrated, usually from 41.8 µM), for inactives: top-dose activity change, negative = inhibition, actives largely listed as inhibitors; AID 651820; hit rate 3.4% among 340,000; Huh7.5.1 HCVcc-Cre infection, luciferase reporter, 44 h; also: potency is read from the fitted curve at half-maximal effect; % is scaled to controls: 0 for no effect and ±100 for the full control effect
#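 Infectious HCV cell culture screen: compound-treated cells (1,000/well, pre-plated 4 h) are infected with HCVcc-Cre at roughly 0.5 moi and grown 44 h. Infection is quantified by luciferase signal after 15 min substrate incubation at room temperature.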
# Cycloheximide cs: affects cycloheximide protein synthesis inhibition readout, counter-screen. hit rate 12% among 300,000. cell reporter, cycloheximide protein synthesis inhibition counterscreen. AID 2314. max response, %; in the data active = max response mostly above about 13%, no sharp cut-off; inactive = mostly below about 14%; also: read at 38.3 µM for the half of the compounds with a filed dose; 0% is about no effect
# The depositor's hits bear a star; ? = inconclusive; · = no result shown; [ ] = dose if it differs, or a comment. Hits are enriched below; roughly 21% of the tested compounds scored in any of these assays. Unless noted, calls follow the shape of the dose curve; as a rule, active = well fitted inhibition curve with a large enough effect; inconclusive = small, poorly fitted or top-dose-only effect, or another doubt; inactive = no such curve, though single readings can be large or run the other way.
SMILES,Pf growth 48h,Shiga inhibitor,Pf growth 96h,HCMV inh,HCV inhibitor,Cycloheximide cs
O=C(c1ccc(C(F)(F)F)cc1)C1CCCN(Cc2ccncc2)C1 (centres undefined),12µM*,2,9%,?,6.3µM*,1
O=C(/C=C/c1c(F)cccc1Cl)Nc1cccnc1,6%,·,?,111,-15%,39*
O=[N+]([O-])c1ccc(NCc2ccccn2)nc1,15%,47*,39%,44,1%,16*
Nc1nc2nccc(-c3ccc(Cl)cc3)n2n1,?,42*,·,22,16%,44*
COc1ccc2[nH]cc(C(=O)CNc3nc(C)cs3)c2c1,1.7µM*,141*,36%,72,-16%,36*
Nn1c(SCc2ccc(Br)cc2)nnc1-c1ccncc1,4%,-4,-3%,-63*,-3%,-4
COc1cccc(C(=O)NNC(=O)c2cccnc2)c1,23%,-7,35%,16,-7%,7
CC(=NNC(=S)N1CC2CCC(CC2)C1)c1nccs1,·,·,·,-63*,?,·
O=C(O)C1C2C=CC(C2)C1C(=O)NCc1ccc(Cl)cc1Cl (centres undefined),4%,1,5%,16,-6%,-3
COc1ccc(-c2cc3nc(-c4ccc(C)cc4)cc(C(F)(F)F)n3n2)cc1,·,·,·,5,·,·
Cc1ccc(C)n1C1C(=O)N(Cc2ccc(C(F)(F)F)cc2)c2ccc(F)cc21 (centres undefined),·,·,·,0,·,·
Cc1ccc(NC(=O)NC(=O)CN2CCN(c3ccc(O)cc3)CC2)c(C)c1,3%,-8,-2%,-81*,?,-3
COC(=O)c1ccc(NC(=O)c2ccccc2SC)cc1,66%,46*,96%,37,-16%,27*
O=C(N/N=C/c1cc(Br)cs1)c1ccc2c(c1)OCCO2,0%,68*,66%,98,?,37*
Cc1ccc(NC(=O)c2cccc(OCc3c(C)noc3C)c2)cc1,·,39,2%,12,?,29*
Cc1ccc(C(=O)N2c3ccccc3CC2C)o1 (centres undefined),85%,92*,3.7µM*,58,9%,39*
COc1ccc(NC(=O)CC2Oc3ccc(C)cc3NC2=O)cc1Cl (centres undefined),·,·,·,-13,·,·
CC(/C=C/c1ccccc1)=N\Nc1ccccc1[N+](=O)[O-],97%,89*,-26%,-73*,-15%,32*
COc1cc(Cl)c(C)cc1N1C(=O)CN(Cc2ccccc2)C1=S,?,-7,25%,-13,-17%,-3
COc1cc(/C=C2\SC(=O)N(Cc3ccc(F)cc3)C2=O)cc([N+](=O)[O-])c1O,?,-8,-25%,-76*,-6%,-3
COc1cc(Cl)c(C)cc1NC(=O)c1cc2c(=O)oc3ccccc3c2s1,·,·,·,10,·,·
O=C(c1cc[n+]([O-])cc1)N1CCc2c([nH]c3ccccc23)C1c1ccccc1Cl (centres undefined),?,-12,-1%,0,2%,1
COc1ccc(NC(=O)c2cc3sccc3n2Cc2ccc(F)cc2)cc1OC,?,55,-17%,-10,?,25*
CC(C)c1ccc(/C=C2\SC(=S)N(CCC(=O)NCCCn3ccnc3)C2=O)cc1,?,104*,?,-97*,?,61*
O=C(C1CCCCC1)N1C[C@H](O)[C@@H](n2cc(C3CC3)nn2)C[C@@H]1c1ccccc1,·,·,·,5,·,·
SMILES,Pf growth 48h,Shiga inhibitor,Pf growth 96h,HCMV inh,HCV inhibitor,Cycloheximide cs
CCCn1c(N)c(C(=O)CSc2nnc(C3CC3)n2C2CC2)c(=O)[nH]c1=O,·,·,·,55,2%,·
CCC(C)Nc1ncnc2c1cnn2-c1ccc(F)cc1 (centres undefined),·,·,·,20,·,·
COc1ccc(N2CCN(C(=O)CSc3ncnc4c3cnn4-c3ccccc3C)CC2)cc1,12%,-10,6.6µM*,-15,2%,-3
Cc1ccc(C2(CCNCc3ccco3)CCOC(C(C)C)C2)cc1 (centres undefined),?,-17,?,8,-4%,2
CCc1c(C)[nH]n(-c2nc(-c3ccccc3)cs2)c1=O,2%,1,5%,-26,-23%,10
COc1cc(C(F)(F)F)ccc1C(=O)NCCc1ccco1,48%,80*,1%,6,-9%,68*
O=C(O)C1C2C=CC(C2)C1C(=O)OCc1ccccc1 (centres undefined),-9%,-9,9.3µM*,38,2%,-3

# Source: PubChem BioAssay
